Screening data deposited in PubChem BioAssay by several laboratories.
IDE inh – human IDE inhibitors in live cells, primary screen, fluorescence polarization, HEK cells, FAbetaB substrate; Insulin-degrading enzyme (Homo sapiens), P14735; FAbetaB cleavage; inhibition, % at 5.59 µM; actives 0.41% (n = 320,000);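 active = percent inhibition above the average of all tested compounds plus 3 SD, set per screening campaign, cut at about 16% in these data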;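 note: IDE supplied by intact live HEK cells; FP after avidin binding of uncleaved biotin substrate so inhibition keeps polarization high; 0% = DMSO wells and 100% = 60 µM reference IDE inhibitor Ii1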
Target sequence (P14735 whole entry, looked up): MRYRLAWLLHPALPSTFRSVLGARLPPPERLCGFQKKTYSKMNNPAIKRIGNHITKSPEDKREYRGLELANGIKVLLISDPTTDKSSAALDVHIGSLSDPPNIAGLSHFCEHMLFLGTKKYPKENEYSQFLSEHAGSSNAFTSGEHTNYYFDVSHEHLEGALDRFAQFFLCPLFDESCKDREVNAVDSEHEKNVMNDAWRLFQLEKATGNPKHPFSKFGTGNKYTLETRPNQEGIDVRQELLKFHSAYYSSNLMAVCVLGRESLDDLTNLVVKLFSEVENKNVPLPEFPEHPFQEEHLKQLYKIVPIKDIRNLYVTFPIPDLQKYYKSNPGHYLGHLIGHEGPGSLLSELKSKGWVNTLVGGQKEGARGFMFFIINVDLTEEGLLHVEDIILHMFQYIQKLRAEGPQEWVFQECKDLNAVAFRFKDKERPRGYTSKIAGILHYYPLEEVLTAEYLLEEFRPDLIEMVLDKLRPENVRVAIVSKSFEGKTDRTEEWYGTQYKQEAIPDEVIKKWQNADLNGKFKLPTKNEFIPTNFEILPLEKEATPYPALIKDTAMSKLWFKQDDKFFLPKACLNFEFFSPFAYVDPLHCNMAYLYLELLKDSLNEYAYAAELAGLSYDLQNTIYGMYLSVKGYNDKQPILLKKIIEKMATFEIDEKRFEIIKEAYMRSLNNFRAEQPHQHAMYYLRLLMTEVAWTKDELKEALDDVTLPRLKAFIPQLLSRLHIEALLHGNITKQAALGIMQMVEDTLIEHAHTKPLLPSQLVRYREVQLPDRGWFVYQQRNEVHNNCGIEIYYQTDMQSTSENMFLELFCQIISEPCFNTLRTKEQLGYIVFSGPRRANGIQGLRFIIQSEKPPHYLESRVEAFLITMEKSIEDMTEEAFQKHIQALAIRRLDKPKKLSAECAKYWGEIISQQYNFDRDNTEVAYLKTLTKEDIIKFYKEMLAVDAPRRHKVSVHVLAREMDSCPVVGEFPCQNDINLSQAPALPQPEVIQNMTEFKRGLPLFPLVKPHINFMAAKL
RTF Ca sens act – cardiac RTF calcium sensitivity activators, primary screen, biochemical, IANBD-TnC fluorescence, EC20 calcium; Troponin I, cardiac muscle (Homo sapiens) + Troponin T, cardiac muscle (Homo sapiens) + …; activation, % at 7.2 µM; actives 0.24% (n = 340,000); IANBD-labeled TnC RTF fluorescence at EC20 calcium; 0% EC20 calcium, 100% full calcium;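 active = activation above the mean over all tested compounds plus 3 SD, cut at about 30% in these data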;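 note: rise in fluorescence read as greater calcium sensitivity of cardiac thin filaments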
IDE cell activ – human IDE activators in live cells, primary screen, fluorescence polarization, HEK cells, FAbeta-B substrate. actives 0.073% (n = 340,000). Insulin-degrading enzyme (Homo sapiens), P14735. activation, % at 5.96 µM. AID 493087, 2011. FAbeta-B cleavage; 0% vehicle, 100% cell-free pure enzyme wells;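 active = activation above the mean of all tested compounds plus 3 SD, set per screening campaign, cut at about 17% in these data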
CRFBP-R2 agonist – agonists of CRF-BP/CRF-R2 complex, primary screen, cell-based, HEK293, calcium dye fluorescence, uHTS; calcium dye fluorescence (FLIPR); percent of saturating CRF peptide response; activation, % at 13.2 µM; CRF-binding protein / CRF receptor 2 complex (human); actives 0.46% (n = 350,000);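 active = activation of at least 50%, plus an integration ratio under a set limit after plate pattern correction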;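 note: plate controls were neutral control wells without compound for no effect and CRF at EC100 for full effect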
RTF Ca sens inh – cardiac RTF calcium sensitivity inhibitors, primary screen, biochemical, IANBD-TnC fluorescence, EC70 calcium; actives 0.12% (n = 340,000); Troponin I, cardiac muscle (Homo sapiens) + Troponin T, cardiac muscle (Homo sapiens) + …; IANBD-labeled cardiac RTF, Ca2+ fluorescence; inhibition, % at 7.15 µM;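 active = inhibition above the mean inhibition of all tested compounds plus 3 SD, cut at about 17% in these data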;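 note: assay run at fixed EC70 calcium of 1.6 mM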
CRFBP-R2 block – antagonists of CRF-BP/CRF-R2 complex, primary screen, cell-based, HEK293, calcium dye fluorescence, uHTS; CRF-induced calcium fluorescence; inhibition, % at 11.8 µM; actives 0.59% (n = 350,000);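 active = inhibition of the ligand-induced calcium signal above about 50% at the single tested concentration, limit read from the data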
Starred values were filed as active, the others as inactive; / = no result shown. Compounds with a hit are over-represented: about 1.5% of the library has one in this group of screens.

SMILES	IDE inh	RTF Ca sens act	IDE cell activ	CRFBP-R2 agonist	RTF Ca sens inh	CRFBP-R2 block
COc1ccc(C(Nc2cccc([N+](=O)[O-])c2)P(=O)(OC(C)C)OC(C)C)cc1 (stereo unspecified)	7	5	7	1	-6	-9
O=C1Nc2ccccc2/C1=C/c1cccnc1	0	7	3	-2	-3	11
O=C(C1CCCN(S(=O)(=O)c2cccc3cccnc23)C1)N1CCN(c2ccc(F)cc2)CC1 (stereo unspecified)	-2	9	-8	-1	-1	79*
O=c1[nH]c(SCc2ccccc2[N+](=O)[O-])nc2nc[nH]c12	11	10	-1	1	-9	3
Cc1cc2nc3s/c(=C/c4ccc(-c5ccccc5C(=O)O)o4)c(=O)n3c2cc1C	4	-1	2	141*	-4	-101
CC(=O)c1cccc(S(=O)(=O)Nc2ccc3nc(C)sc3c2)c1	1	-2	4	-1	-3	1
COc1ccc(COc2cc(-c3cccc(OC)c3)nc3ccc(NC(=O)c4ccc(C)cc4)cc23)cc1	-3	33*	5	2	2	-8
O=C(CSc1nnnn1-c1ccccc1)NCCCN1CCCC1=O	2	-3	2	3	4	57*
O=C(COC(=O)c1ccc(F)c(S(=O)(=O)N2CCOCC2)c1)Nc1ccc(Cl)cn1	/	/	/	0	/	6
CCN(CC(=O)NC(C)C)C(=O)[C@H](C)NC(=O)c1ccc(Br)cc1	2	1	4	-1	-4	-7
CC(C)OC(=O)Cc1nc2sc(-c3ccccc3)cc2c(=O)[nH]1	2	2	-1	3	-4	-25
C=CCc1cccc(CNc2c(C)cc(C)cc2C)c1O	-5	5	8	0	-11	-8
COc1ccc(-c2nnc(NC(=O)c3ccc(S(=O)(=O)N4COCC4(C)C)cc3)o2)cc1	-3	5	-5	0	-5	-10
COc1ccc(-c2nnc(-c3ccccc3O)o2)cc1	-11	-8	4	0	0	-1
C=CCC[C@H](Cc1ccc(F)cc1)C(=O)OC[C@H](Cc1c[nH]c2ccccc12)NC(=O)[C@@H](CC=C)CC(=O)NCCO	4	1	3	60*	10	-22
CNC[C@@H]1Oc2ccc(NS(=O)(=O)c3ccc(OC)cc3)cc2CC(=O)N([C@H](C)CO)C[C@@H]1C	2	1	22*	0	-5	2
O=C1N=c2ccccc2=C1c1sc(Nc2ccc(O)cc2)nc1O	/	-10	8	2	15	60*
O=C(CN1C(=O)C2CC=CCC2C1=O)Nc1ccc(OC(F)(F)F)cc1 (stereo unspecified)	0	0	4	0	-4	-9
CC(C)=CCCC1(C)C=Cc2c(c(C)cc3c2[nH]c2cc(O)ccc23)O1 (stereo unspecified)	-6	3	24*	1	0	-11
O=C1NC(=Nc2ccccc2Cl)S/C1=C\c1cc([N+](=O)[O-])ccc1O	4	29	-8	61*	-49	-44
CCC1CCCCN1S(=O)(=O)c1ccc(C(=O)Nc2nnc(-c3ccccc3Cl)o2)cc1 (stereo unspecified)	9	1	0	126*	-2	-58
COC(=O)c1cc(NC(=O)c2ccccc2)c(=O)oc1/C=C/Nc1ccc(Oc2ccccc2)cc1	/	113*	-29	138*	-254	-167
O=c1c2ccccc2nc(-c2ccccc2)n1O	9	1	-1	0	-7	1
C=CCN1C(=O)/C(=C/c2ccc(OC(C)=O)c(OCC)c2[N+](=O)[O-])SC1=S	/	-6	-5	46	-5	59*
CC(=O)Nc1ccc(OCC(O)CN2C(C)CCCC2C)cc1 (stereo unspecified)	4	0	5	0	14	18
SMILES	IDE inh	RTF Ca sens act	IDE cell activ	CRFBP-R2 agonist	RTF Ca sens inh	CRFBP-R2 block
CCn1c(C)c(C(C)=O)c(N2CCN(c3ccccc3)CC2)nc1=S	2	10	3	60*	-21	-19
CC(C)CCN1C(Nc2ccccc2)=NC[C@@H]1CC(C)C	4	3	4	-2	-1	1
Cc1ccc(C(=O)NNC(=S)NC(=O)c2ccco2)cc1	4	6	1	97*	-13	35
CCCCC(=O)NC(=S)NNC(=O)c1ccc(Cl)cc1Cl	/	1	7	111*	-4	37
CCOC(=O)C1CCCN(C(=O)c2ccc(Cl)c(S(=O)(=O)N3CCCCC3)c2)C1 (stereo unspecified)	7	-1	5	0	-6	53*
CCc1cc(C(=O)NNC(=S)NC2CCCCC2)cs1	-4	-6	-3	1	-2	-10
O=C1NC(=S)SC1=Cc1cccs1	/	3	-1	6	6	-12
COc1ccc(CNC(=O)C2(c3ccc(Cl)cc3)CC2)cc1	-6	-6	5	1	-33	61*
NNC(=O)COc1ccc2oc3c(c2c1)CCCC3	-4	-2	3	-1	6	-7
Cc1ccc2[nH]c3c(N4CCc5ccccc5C4)ncnc3c2c1	62*	-4	-17	3	-7	-8
O=c1c(Sc2ccccc2)c(C(F)(F)F)[nH]n1-c1ccccc1	1	0	7	4	-3	81*
COc1ccccc1S(=O)(=O)N1CCn2cccc2C1C (stereo unspecified)	/	6	4	2	-3	103*
CCOC(=O)c1ccc(NC(=O)CN2C(=O)CSC2=O)cc1	10	-2	0	-1	-10	102*
Cc1cc(C)c(NC(=O)/C(=C/c2ccccc2)c2ccccc2)c(C)c1	9	-5	2	0	-3	67*
CC(=O)c1ccc(NC(=O)C(C)OC(=O)c2ccc(Br)o2)cc1 (stereo unspecified)	2	1	2	3	-5	54*
CC1=Nc2cccc([N+](=O)[O-])c2NC(=O)C1	/	3	1	-1	-14	-2
COc1ccc(C(=O)Nc2cccc(-c3ccc4nncn4n3)c2)cc1OC	4	-6	7	-1	8	6
CC[C@@]12C(=O)N(c3cccc(F)c3)C(=O)N1[C@H](c1ccc(Cl)cc1)[C@@H]1C(=O)N(C3CCCCC3)C(=O)[C@@H]12	-1	4	-2	3	-7	-8
COc1ccc(OC2C(=O)N(c3cc(C)ccc3C)C2c2ccc(OC)c(OC)c2)cc1 (stereo unspecified)	0	2	4	2	-2	51*
COc1ccc(C(=O)CC(=O)C(=O)Nc2ccccc2Cl)cc1	4	-6	3	8	0	3
COc1ccccc1N1CCN(CCC(=O)Nc2ccc(F)cc2)CC1	-3	-4	6	0	7	4
